# Assay results: the supplement of paper PMC10849652
# Of roughly 7,900 targets only a part is listed; those with a hit were picked by preference. About 0.6% of all pairs of compound and target were hits. A number with no mark means an inactive call.
# Assays:
# Assay in all cases: log2 fold change, soluble protein after heating vs DMSO (PISA); higher = thermal stabilisation; K562 cells, 10 uM, 30 min; active = over 0.2 and 3.5 SD of the protein, either way, in both replicates (recomputed)
# IRAK-1-4 Inhibitor I = compound: C1COCCN1CCN2C3=CC=CC=C3N=C2NC(=O)C4=CC(=CC=C4)[N+](=O)[O-] [IRAK-1-4 Inhibitor I]
# How it was run: (§1)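 K562 cells (2×10^6 cells/mL) were treated with 10 μM compound for 30 min, and aliquots were heated for 3 min over 48°C-58°C. Pooled aliquots were extracted in PBS with 0.5% NP-40 at 4°C, and the supernatant after 21,000xg for 90 min was measured by TMTpro 16plex LC-MS/MS with channel sums equalised. Reported thermal stability, relative to control samples and from duplicates, is a log2 fold change.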
# ibrutinib = compound: C=CC(=O)N1CCC[C@@H](n2nc(-c3ccc(Oc4ccccc4)cc3)c3c(N)ncnc32)C1 [ibrutinib]
# How it was run: as §1
# [1] = compound: CC(=O)c1cnc2ccc(-c3cc(Cl)c(O)c(Cl)c3)nc2c1N[C@H]1CC[C@H](CN(C)C)CC1
# How it was run: as §1
# ralimetinib = compound: CC(C)(C)Cn1c(N)nc2ccc(-c3[nH]c(C(C)(C)C)nc3-c3ccc(F)cc3)nc21 [ralimetinib]
# How it was run: as §1
# [2] = compound: CC(C)(O)CC(=O)NCCn1ccc2ncnc(Nc3ccc(Oc4cccc(C(F)(F)F)c4)c(Cl)c3)c21
# How it was run: as §1
# [3] = compound: CC(C)C1=C2N=C(C=C(N2N=C1)NCC3=CC=CC=C3)NCCCCCCN
# How it was run: as §1
# [4] = compound: CC(C)C[C@@H](C=O)NC(=O)[C@H](CC(C)C)NC(=O)[C@H](CC(C)C)NC(=O)OCc1ccccc1
# How it was run: as §1
# pinometostat = compound: CC(C)N(C[C@H]1O[C@@H](n2cnc3c(N)ncnc32)[C@H](O)[C@@H]1O)[C@H]1C[C@@H](CCc2nc3cc(C(C)(C)C)ccc3[nH]2)C1 [pinometostat]
# How it was run: as §1
# [5] = compound: CC1=C(C(CC(=O)N1)C2=CC=C(C=C2)C(F)(F)F)C(=O)NC3=C(C=C4C(=C3)C=NN4)F
# How it was run: as §1
# [6] = compound: CC1=C(C2=C(C=C1)C(=O)C3=CC=CC=C3N2CCCN)C
# How it was run: as §1
# [7] = compound: CC1=C(C=C(C=C1)NC(=O)C2=CC(=CC=C2)C(C)(C)C#N)NC3=CC4=C(C=C3)N=CN(C4=O)C
# How it was run: as §1
# [8] = compound: CC1=C(C=C(C=C1)NC(=O)C2=CC(=CC=C2)N(C)C)NC(=O)C3=CC=C(C=C3)O
# How it was run: as §1
# [9] = compound: CC1=CC=C(C=C1)SC2=C3C=C(SC3=CN=C2)C(=O)N
# How it was run: as §1
# [10] = compound: CC1=NC(=CC=C1)C2=C(N=C(N2)C(C)(C)C)C3=CC4=NC=CN=C4C=C3
# How it was run: as §1
# Nexturastat A = compound: CCCCN(Cc1ccc(C(=O)NO)cc1)C(=O)Nc1ccccc1 [Nexturastat A]
# How it was run: as §1
# vemurafenib = compound: CCCS(=O)(=O)Nc1ccc(F)c(C(=O)c2c[nH]c3ncc(-c4ccc(Cl)cc4)cc23)c1F [vemurafenib]
# How it was run: as §1
# [11] = compound: CCCS(=O)(=O)Nc1ccc(F)c(C(=O)c2c[nH]c3ncc(Cl)cc23)c1F
# How it was run: as §1
# [12] = compound: CCCc1cc(C)[nH]c(=O)c1CNC(=O)c1cc(-c2ccnc(N3CCN(C)CC3)c2)cc2c1cnn2C(C)C
# How it was run: as §1
# givinostat = compound: CCN(CC)Cc1ccc2cc(COC(=O)Nc3ccc(C(=O)NO)cc3)ccc2c1 [givinostat]
# How it was run: as §1
# barasertib = compound: CCN(CCCOc1ccc2c(Nc3cc(CC(=O)Nc4cccc(F)c4)[nH]n3)ncnc2c1)CCOP(=O)(O)O [barasertib]
# How it was run: as §1
# Chain of UniProt O75674 (O75674 whole entry, looked up): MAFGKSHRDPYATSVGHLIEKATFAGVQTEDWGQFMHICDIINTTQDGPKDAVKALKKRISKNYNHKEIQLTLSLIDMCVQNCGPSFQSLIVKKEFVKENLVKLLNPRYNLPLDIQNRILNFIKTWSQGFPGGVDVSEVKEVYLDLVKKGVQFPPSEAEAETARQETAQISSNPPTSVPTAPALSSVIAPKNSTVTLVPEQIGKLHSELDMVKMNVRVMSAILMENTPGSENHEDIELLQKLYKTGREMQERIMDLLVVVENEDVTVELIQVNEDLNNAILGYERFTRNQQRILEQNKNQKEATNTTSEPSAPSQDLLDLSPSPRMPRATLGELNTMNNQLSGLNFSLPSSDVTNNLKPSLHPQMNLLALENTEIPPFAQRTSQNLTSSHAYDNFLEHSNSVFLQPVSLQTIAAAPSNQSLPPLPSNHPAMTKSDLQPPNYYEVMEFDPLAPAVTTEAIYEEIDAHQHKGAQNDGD
# Chain of UniProt O14980 (O14980 whole entry, looked up): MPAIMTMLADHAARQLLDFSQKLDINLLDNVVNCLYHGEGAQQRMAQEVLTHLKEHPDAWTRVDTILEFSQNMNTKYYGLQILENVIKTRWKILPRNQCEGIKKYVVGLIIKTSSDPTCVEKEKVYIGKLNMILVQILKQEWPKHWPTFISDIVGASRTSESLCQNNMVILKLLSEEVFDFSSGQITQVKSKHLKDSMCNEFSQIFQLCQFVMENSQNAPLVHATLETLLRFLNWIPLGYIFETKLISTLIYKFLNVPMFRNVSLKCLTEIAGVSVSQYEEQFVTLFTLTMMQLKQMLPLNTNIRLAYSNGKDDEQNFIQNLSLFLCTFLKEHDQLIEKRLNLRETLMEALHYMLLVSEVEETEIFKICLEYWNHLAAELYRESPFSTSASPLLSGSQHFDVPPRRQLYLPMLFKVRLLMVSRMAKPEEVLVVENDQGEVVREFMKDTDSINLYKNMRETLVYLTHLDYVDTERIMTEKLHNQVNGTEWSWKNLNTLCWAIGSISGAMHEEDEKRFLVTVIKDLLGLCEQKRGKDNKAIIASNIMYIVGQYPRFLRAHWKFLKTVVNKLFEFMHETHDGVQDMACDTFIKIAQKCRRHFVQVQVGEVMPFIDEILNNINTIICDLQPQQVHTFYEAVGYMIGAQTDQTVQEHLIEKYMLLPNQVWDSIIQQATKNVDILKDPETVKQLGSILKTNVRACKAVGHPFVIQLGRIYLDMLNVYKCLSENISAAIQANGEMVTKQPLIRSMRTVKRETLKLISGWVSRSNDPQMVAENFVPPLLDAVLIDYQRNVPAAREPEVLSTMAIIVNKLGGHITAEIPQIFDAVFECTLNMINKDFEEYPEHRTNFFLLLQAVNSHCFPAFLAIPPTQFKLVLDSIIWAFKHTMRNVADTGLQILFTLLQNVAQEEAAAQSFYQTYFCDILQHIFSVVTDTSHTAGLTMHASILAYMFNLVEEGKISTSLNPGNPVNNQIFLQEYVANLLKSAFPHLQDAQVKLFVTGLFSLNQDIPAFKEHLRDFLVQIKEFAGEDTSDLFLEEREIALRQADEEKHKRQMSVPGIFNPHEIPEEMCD
# Chain of UniProt Q14157 (Q14157 whole entry, looked up): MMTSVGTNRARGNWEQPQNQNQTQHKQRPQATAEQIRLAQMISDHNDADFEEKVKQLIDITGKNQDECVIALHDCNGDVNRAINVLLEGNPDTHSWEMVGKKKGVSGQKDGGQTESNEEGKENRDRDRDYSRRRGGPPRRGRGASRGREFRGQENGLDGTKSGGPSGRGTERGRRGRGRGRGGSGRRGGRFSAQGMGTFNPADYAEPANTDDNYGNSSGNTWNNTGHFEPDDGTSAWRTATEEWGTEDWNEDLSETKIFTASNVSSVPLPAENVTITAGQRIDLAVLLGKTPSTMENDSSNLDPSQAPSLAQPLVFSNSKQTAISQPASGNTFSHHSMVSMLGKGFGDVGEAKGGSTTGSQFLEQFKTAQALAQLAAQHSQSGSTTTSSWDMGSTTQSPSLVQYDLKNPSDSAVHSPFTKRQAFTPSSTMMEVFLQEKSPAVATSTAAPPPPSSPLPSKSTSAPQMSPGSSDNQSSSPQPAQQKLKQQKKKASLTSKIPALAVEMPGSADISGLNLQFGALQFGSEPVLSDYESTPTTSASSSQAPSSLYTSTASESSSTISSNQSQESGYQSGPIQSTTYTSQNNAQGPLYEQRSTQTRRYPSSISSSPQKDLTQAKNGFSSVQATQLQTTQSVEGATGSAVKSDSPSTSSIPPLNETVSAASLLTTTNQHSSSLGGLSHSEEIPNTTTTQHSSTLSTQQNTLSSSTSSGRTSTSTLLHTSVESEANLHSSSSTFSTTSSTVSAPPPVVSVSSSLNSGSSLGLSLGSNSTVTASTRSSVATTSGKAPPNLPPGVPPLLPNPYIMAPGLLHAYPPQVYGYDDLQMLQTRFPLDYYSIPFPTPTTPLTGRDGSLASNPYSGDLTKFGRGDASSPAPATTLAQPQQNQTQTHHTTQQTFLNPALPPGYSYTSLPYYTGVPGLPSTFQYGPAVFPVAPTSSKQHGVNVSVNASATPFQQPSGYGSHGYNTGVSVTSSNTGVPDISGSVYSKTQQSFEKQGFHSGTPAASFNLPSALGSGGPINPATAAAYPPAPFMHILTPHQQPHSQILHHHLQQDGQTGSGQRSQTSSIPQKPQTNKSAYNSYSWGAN
# Chain of UniProt Q14139 (Q14139 whole entry, looked up): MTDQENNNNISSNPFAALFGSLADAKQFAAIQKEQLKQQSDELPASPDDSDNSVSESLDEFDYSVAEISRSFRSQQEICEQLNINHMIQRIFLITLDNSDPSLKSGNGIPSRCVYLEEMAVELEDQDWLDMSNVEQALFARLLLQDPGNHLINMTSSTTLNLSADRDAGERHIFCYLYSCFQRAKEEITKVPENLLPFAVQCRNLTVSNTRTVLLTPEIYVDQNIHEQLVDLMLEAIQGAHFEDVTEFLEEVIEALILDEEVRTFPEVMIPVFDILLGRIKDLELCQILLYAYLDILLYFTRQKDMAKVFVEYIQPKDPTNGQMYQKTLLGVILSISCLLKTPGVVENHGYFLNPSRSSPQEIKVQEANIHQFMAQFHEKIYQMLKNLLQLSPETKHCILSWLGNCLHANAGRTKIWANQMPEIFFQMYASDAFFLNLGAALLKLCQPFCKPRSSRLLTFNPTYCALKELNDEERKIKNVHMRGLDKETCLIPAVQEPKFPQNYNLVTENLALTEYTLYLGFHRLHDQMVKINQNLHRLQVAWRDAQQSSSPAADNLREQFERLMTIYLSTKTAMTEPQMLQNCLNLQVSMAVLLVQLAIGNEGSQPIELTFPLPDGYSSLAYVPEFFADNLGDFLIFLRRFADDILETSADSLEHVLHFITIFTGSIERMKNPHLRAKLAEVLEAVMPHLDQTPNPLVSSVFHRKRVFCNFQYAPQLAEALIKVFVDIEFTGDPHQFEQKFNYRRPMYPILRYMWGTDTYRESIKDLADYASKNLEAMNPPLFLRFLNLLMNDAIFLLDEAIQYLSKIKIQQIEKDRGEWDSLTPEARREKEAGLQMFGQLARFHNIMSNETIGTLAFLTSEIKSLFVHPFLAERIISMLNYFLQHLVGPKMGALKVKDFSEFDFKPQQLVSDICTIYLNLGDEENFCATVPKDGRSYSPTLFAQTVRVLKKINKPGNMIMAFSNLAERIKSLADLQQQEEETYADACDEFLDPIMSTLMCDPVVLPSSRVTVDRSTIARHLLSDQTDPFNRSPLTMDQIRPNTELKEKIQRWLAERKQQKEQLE
# Chain of UniProt Q9P253 (Q9P253 whole entry, looked up): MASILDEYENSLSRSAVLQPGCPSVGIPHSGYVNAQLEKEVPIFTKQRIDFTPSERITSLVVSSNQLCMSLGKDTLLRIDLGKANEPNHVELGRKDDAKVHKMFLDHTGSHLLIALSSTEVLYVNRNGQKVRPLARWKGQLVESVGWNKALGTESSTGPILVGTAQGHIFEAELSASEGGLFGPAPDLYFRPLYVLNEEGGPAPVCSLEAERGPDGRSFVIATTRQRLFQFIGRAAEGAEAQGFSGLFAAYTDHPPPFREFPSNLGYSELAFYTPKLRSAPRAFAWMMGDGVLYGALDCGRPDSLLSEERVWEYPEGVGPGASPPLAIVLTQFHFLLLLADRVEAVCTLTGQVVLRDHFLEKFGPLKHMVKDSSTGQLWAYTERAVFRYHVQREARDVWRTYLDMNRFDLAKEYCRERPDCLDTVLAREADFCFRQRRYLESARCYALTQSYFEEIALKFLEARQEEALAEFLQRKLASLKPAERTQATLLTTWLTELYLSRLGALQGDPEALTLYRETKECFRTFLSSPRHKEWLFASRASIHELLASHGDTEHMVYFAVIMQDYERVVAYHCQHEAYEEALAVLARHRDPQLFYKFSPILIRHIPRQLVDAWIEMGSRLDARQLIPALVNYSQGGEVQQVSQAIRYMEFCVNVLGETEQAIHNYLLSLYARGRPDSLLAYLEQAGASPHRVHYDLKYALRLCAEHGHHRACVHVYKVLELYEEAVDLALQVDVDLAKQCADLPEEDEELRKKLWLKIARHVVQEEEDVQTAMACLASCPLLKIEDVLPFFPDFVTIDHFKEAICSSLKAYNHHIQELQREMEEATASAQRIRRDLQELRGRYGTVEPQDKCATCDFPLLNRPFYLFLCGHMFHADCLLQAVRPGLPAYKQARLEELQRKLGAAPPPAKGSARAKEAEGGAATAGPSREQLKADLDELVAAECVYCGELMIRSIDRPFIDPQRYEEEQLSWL
# Chain of UniProt Q15629 (Q15629 whole entry, looked up): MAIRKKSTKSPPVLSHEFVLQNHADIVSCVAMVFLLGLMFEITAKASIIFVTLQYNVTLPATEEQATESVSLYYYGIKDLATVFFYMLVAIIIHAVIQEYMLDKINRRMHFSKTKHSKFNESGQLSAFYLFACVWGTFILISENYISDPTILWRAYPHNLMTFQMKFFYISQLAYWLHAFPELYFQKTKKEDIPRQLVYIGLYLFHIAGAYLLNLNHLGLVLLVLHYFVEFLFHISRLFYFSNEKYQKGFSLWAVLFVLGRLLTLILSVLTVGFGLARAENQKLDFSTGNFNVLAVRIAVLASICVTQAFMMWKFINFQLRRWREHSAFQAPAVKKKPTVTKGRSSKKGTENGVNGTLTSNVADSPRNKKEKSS
Target,log2 fold change (IRAK-1-4 Inhibitor I),log2 fold change (ibrutinib),log2 fold change [1],log2 fold change (ralimetinib),log2 fold change [2],log2 fold change [3],log2 fold change [4],log2 fold change (pinometostat),log2 fold change [5],log2 fold change [6],log2 fold change [7],log2 fold change [8],log2 fold change [9],log2 fold change [10],log2 fold change (Nexturastat A),log2 fold change (vemurafenib),log2 fold change [11],log2 fold change [12],log2 fold change (givinostat),log2 fold change (barasertib)
VRK2 (UniProt Q86Y07),0.004,0.003,0.32 (active),0.21,-0.088,0.027,0.074,0.075,-0.03,0.109,-0.072,-0.05,0.01,0.015,0.04,0.006,0.044,0.025,0.03,0.01
TYW1 (UniProt Q9NV66),-0.031,-0.043,-0.096,0.044,0,0.03,-0.056,0.005,-0.074,0.051,0.027,-0.017,0.023,0.074,-0.08,0.025,0.084,0.069,-0.025,0.045
USP24 (UniProt Q9UPU5),0.052,0.086,0.156,-0.077,-0.093,0.004,-0.043,-0.026,-0.08,0.017,0.114,-0.026,0,0.012,-0.047,0,0.052,-0.042,0.011,-0.053
XPO1 (UniProt O14980),-0.013,-0.045,0.011,0.018,-0.196,-0.282 (active),-0.04,-0.013,-0.001,-0.011,0.072,-0.063,0.025,0.081,-0.061,0.086,0.101,-0.011,0.024,0.039
WAPL isoform 3 (UniProt Q7Z5K2),-0.086,-0.002,-0.05,-0.072,-0.057,-0.339,0.125,0.054,-0.003,-0.056,-0.038,-0.109,0.056,-0.006,-0.134,0.097,0.083,-0.054,0.149,0.201
UGDH (UniProt O60701),-0.019,0.03,-0.616 (active),-0.046,-0.038,0.017,-0.043,-0.105,0.004,0.078,0.039,-0.005,0.028,0.083,-0.064,0.043,0.102,-0.097,0.031,0.079
WDR43 (UniProt Q15061),0.023,0.019,0.012,-0.088,-0.003,0.199,-0.039,-0.035,0.009,0.222 (active),-0.015,0.018,0.009,-0.001,-0.097,-0.027,0.012,-0.061,-0.007,-0.033
TOM1L1 (UniProt O75674),0.006,-0.001,-0.014,-0.047,-0.013,0.019,0.028,-0.023,0.006,-0.019,-0.101,0.005,0.057,0.019,-0.038,0.102,0.015,-0.07,0.024,0.03
XPOT (UniProt O43592),-0.035,-0.061,0.064,-0.079,-0.146,-0.345 (active),0.053,0.03,0.001,0.033,0.018,-0.031,0.023,0.029,-0.012,0.039,0.128,0.014,0.007,0.08
TRAM1 (UniProt Q15629),-0.036,-0.051,-0.032,-0.014,-0.016,-0.889 (active),0.012,-0.011,0.016,0.119,0.024,-0.063,-0.006,0.048,0.005,0.027,0.02,-0.101,0.028,0.015
UBE4A isoform 2 (UniProt Q14139),-0.114,-0.125,-0.017,0.02,-0.032,-0.376 (active),0.096,0.093,0.098,0.041,-0.064,-0.058,-0.029,0.01,0.061,0.048,0.097,0.021,0.073,0.065
VPS18 (UniProt Q9P253),-0.02,-0.029,-0.029,-0.037,-0.024,-0.319,0.053,0.055,-0.019,0.059,0.051,-0.025,-0.029,-0.004,0.04,0.017,0.017,0.004,0.035,0.088
UBAP2L isoform 5 (UniProt Q14157),0.053,0.04,0.017,-0.007,0.003,0.053,-0.012,-0.032,0.009,0.068,-0.014,0.036,0.017,0.013,0.017,-0.008,0.006,-0.03,0.011,0.011
UFD1 isoform 1 (UniProt Q92890),0.025,-0.018,-0.005,0,-0.04,0.04,0.021,-0.04,-0.016,0,0.02,-0.025,0.037,0.106,0.015,0,0.018,-0.015,0.032,-0.011
UHRF1BP1L (UniProt A0JNW5),0.018,-0.051,-0.076,-0.009,0.193,0.242 (active),-0.004,0.03,-0.027,-0.019,-0.079,-0.031,-0.038,-0.032,-0.054,-0.039,-0.033,0.027,-0.033,0
UGGT1 (UniProt Q9NYU2),-0.011,-0.027,0.001,0.001,-0.028,-0.007,-0.038,0.028,-0.003,0.023,-0.001,0.004,0.001,-0.018,0.014,0,0.003,0.024,0.02,0
